TSHR antag: blocks TSH signaling through the human TSH receptor | TSHR-expressing cells, TSH-stimulated cAMP HTRF, 2 h; stronger effect = lower value | activity change, negative = inhibition, % at 11.5 µM | 0.2% of 330,000 active | AID 504810;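 active means activity change below a set negative limit, meaning inhibition stronger than a set level, cut at about -70% in these data; inconclusive means activity change between two set negative limits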; further: on the % scale 0 is the no-effect control and ±100 the full control effect
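Cell-based HTRF cAMP assay; TSHR cells + compound, TSH EC80 (4nM final), 2 h, 37 deg C. Lysis with anti-cAMP cryptate and cAMP-d2, 30 min RT, read 665/620 nm.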
PTHR1 agonist: PTHR1 (human) receptor agonism | AID 743266 | 0.075% of 410,000 active | Potency, µM (series often up to 115 µM), for the others: top-dose activation, hits mostly activators | HEK293 GP2 PTHR1 cells, GloSensor cAMP luminescence, 1 h | Q03431; further: potency means the concentration at half of the fitted maximal effect; nearly all actives have a fitted effect of over 55% in size
Target sequence (Q03431 whole entry, looked up): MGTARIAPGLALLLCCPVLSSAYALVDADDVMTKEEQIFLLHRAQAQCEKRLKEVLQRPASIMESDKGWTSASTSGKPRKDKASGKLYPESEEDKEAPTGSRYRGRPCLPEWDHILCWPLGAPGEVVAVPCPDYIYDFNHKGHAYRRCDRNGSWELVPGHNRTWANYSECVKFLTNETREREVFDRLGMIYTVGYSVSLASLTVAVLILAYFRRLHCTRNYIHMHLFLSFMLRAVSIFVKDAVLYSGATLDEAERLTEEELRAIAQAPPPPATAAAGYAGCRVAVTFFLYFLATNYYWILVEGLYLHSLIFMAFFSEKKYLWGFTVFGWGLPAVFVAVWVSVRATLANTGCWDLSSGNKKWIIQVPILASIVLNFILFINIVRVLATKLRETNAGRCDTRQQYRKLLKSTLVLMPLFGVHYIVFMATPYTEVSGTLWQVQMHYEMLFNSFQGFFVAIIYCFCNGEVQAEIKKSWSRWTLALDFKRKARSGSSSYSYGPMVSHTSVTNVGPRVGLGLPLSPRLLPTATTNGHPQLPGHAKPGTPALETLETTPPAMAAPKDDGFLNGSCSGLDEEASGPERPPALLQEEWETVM
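HEK-293-derived GP2 cells expressing PTHR1 and a GloSensor cAMP reporter, 3,000/well, plated overnight, given luciferin plus IBMX (each 0.5 mM as added) for 1 h at 37 °C, then compound for 1 h at 37 °C. Luminescence was read after 15 min at room temperature.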
NPSR antag: antagonists of human neuropeptide S receptor cAMP signaling | CHO-NPSR cells, cAMP TR-FRET, antagonist mode | Potency, µM (doses to about 38.3 µM), for the others: at the highest dose activity change, negative = inhibition, actives largely listed as inhibitors | AID 1461 | 1% of 220,000 active; further: potency means the concentration at half of the fitted maximal effect; on the % scale 0 is the no-effect control and ±100 the full control effect; nearly all actives have a fitted effect of over 50% in size
TCR activator: activates T cell receptor signaling | primary human leukocytes, anti-CD3, IL-2 HTRF, 48 h | Potency, µM (highest dose often 9.22 µM), without a hit: top-dose activation of IL-2 secretion, hits mostly activators | 330,000 tested, under 10 active | AID 504894; further: % of control where 0% means no effect
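Primary human leukocytes incubated 48 hr with anti-CD3 beads plus compound, without co-stimulation. Secreted IL-2 measured by HTRF (europium cryptate/d2 anti-IL-2 pair, 320 nm excitation, 665 nm emission).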
RXFP1 antag: blocks the human relaxin receptor RXFP1; activity change, negative = inhibition, % at 57.5 µM; AID 1259400; Q9HBX9; 0.59% of 350,000 active; HEK293-RXFP1, relaxin-stimulated cAMP HTRF, 30 min; stronger effect = lower value;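 active means activity change of -60% or lower, but not beyond a set lower limit; inconclusive means change between -60% and -40%, or beyond the set limit; inactive means change above -40%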; further: on the % scale 0 is the no-effect control and ±100 the full control effect
RXFP1 agonist: RXFP1 (human) receptor agonism; AID 2676; HEK293T-RXFP1 cAMP TR-FRET, 30 min; response scale: percent of porcine relaxin response, buffer zero; 0.3% of 370,000 active; Potency, µM (titrated, usually from 57.5 µM), inactives show at the highest dose activation, hits mostly activators; Q9HBX9; further: potency means the concentration at half of the fitted maximal effect; on the % scale 0 is the no-effect control and ±100 the full control effect; nearly all actives have a fitted effect of over 60% in size
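Agonist response is measured as cAMP accumulation in an RXFP1-transfected HEK293T line under PDE4 inhibition. Values are scaled between buffer-only and 29 nM porcine relaxin, and EC50s come from standard Hill equation fits.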
Numbers without * were called inactive; i = inactive; u = inconclusive; x = not tested or not shown; ! = not confirmed by another sample; [ ] = another dose, or the depositor's remark. This is one part of a sample in which hits are shown more often than they occur. Unless noted, the call rests on the fitted dose curve; in most records, active means well fitted curve in the direction sought with a large enough effect; inconclusive means small, poorly fitted or top-dose-only effect, or another doubt; inactive means no such curve, though single readings can be large; an effect the other way counts as inactive or inconclusive.

SMILES	TSHR antag	PTHR1 agonist	NPSR antag	TCR activator	RXFP1 antag	RXFP1 agonist
Nc1ncnc2c1ncn2Cc1c(F)cccc1Cl	x	x	x	x	-5.8	x
COc1cccc(CNc2ncc(Br)cc2Br)c1O	5.6	-61.4%[57.5 µM]	10µM*	-1.9%	-78.0*	3.0%
Cc1cc(C(=O)N2CCCC(C(=O)c3ccc(Oc4ccccc4)cc3)C2)n[nH]1 (centres undefined)	-23.3	-28.3%	x	-2.5%	-85.0*	2.1%
CCc1ccc(NC(=O)N2CC(C)Oc3ccc(C)cc32)cc1 (centres undefined)	x	-12.3%	x	x	-62.3*	0.1%
Cc1ccc(NC(=O)CSc2ccc3nnc(-c4cccnc4)n3n2)cc1	19.1	i	x	3.4%	0.4	u
N/C(=N\OC(=O)COc1ccc2ccccc2c1Br)c1ccccn1	0.8	i	-57.2%	-7.4%	5.4	15.8µM*
Cc1ccc(NC(=O)Cn2c(=O)n(-c3ccccc3)c(=O)c3ccc(C(=O)NCc4ccc5c(c4)OCO5)cc32)cc1	x	-14.1%	x	x	x	22.4µM*
COc1cc(OC)cc(N(C(=O)c2snc(C(N)=O)c2N)C(C(=O)NCC2CCCO2)c2ccc(C)o2)c1 (centres undefined)	-4.4	x	x	x	x	1.7%
CCOC(=O)c1c(NC(=O)CSc2n[nH]c(CNc3ccccc3)n2)sc(C)c1C	0.5	i	-33.4%	-4.9%[46.1 µM]	u	-1.9%
NC(=O)C1CCN(C(=O)c2ccc(NC(=O)c3nsc4ccccc34)cc2)CC1	x	-37.0%	x	x	-2.5	-2.0%
CCOc1ccc(N(C(=O)c2ccc(OC)cc2)S(=O)(=O)c2ccc3c(c2)n(C)c(=O)n3C)cc1	x	-2.7%	x	x	-7.7	-0.1%
N#CC1=C(N)C(C#N)(C#N)C(c2ccncc2)C2CN(C(=O)OCc3ccccc3)CC=C12 (centres undefined)	-39.5	-26.2%[57.5 µM]	3.98µM*	-3.4%[46.1 µM]	-19.4	-1.0%
Cc1cc(C)cc(N(C(=O)c2snc(C(N)=O)c2N)C(C(=O)NCC2CCCO2)c2ccc(C)o2)c1 (centres undefined)	-3.4	i	x	4.1%	-60.6*	0.4%
Cc1sc2ncnc(N3CCC(C(=O)NNC(=O)COc4ccc(Cl)cc4)CC3)c2c1C	x	-41.9%	x	5.1%	-14.0	x
O=C(Nc1ccc2nc(SCC(=O)N3CCOCC3)sc2c1)c1ccccc1Cl	x	-57.4%	x	x	-63.7*	-0.1%
COc1ccccc1/C=C/CN1CCCC(CO)(Cc2cccc(Cl)c2)C1 (centres undefined)	-2.7	-15.4%	u	-2.4%	u	0.9%
COc1ccc(CN2CCN(c3ccc(F)cc3)CC2)c(OC)c1OC	15.4	-14.7%	7.8%	-1.1%[46.1 µM]	x	-4.9%
CN(CC(=O)NC1CCN(Cc2ccccc2)CC1)S(=O)(=O)c1ccc2c(c1)c(=O)n(C)c(=O)n2C	-2.2	i	14.3%	2.6%	2.1	2.5%
Nc1nc(SCC(=O)Nc2cc(Cl)c(Cl)cc2Cl)n[nH]1	-74.0*	-13.1%	x	0.6%[46.1 µM]	-7.8	x
CCOC(=O)C1=C(CN2CCN(c3ccccc3F)CC2)NC(=O)NC1c1ccc(Cl)cc1 (centres undefined)	x	-31.9%	x	x	x	0.2%
COCCCn1c(=O)c2sccc2n(Cc2cccc(C)c2)c1=O	-130.8*	-15.7%	x	1.0%	-2.2	-5.1%
COC(=O)c1ccc(Cn2cc(/C=C\[N+](=O)[O-])c3ccccc32)o1	1.1	-20.7%	x	3.1%	-94.8*	-2.5%
COc1ccc(/C=N/NC(=O)c2cccnc2)cc1COc1ccc(NC(C)=O)cc1	-2.5	i	8.4%	-4.6%	u	3.2%
O=C(C1CCCCC1)N(Cc1cccnc1)c1nc2c(F)cccc2s1	x	u	x	x	-71.6*	0.8%
O=P(c1ccccc1)(c1ccccc1)c1nc(-c2ccc(Cl)cc2)oc1N1CCOCC1	2.2	-29.7%	10µM*	-5.3%	-39.0	14.3%
CCOC(=O)c1ccc(N=c2sc(C(=O)OC)cc(=O)n2CCCN2CCOCC2)cc1	-19.1	-42.1%	12.6µM*!	0.5%	-16.9	0.3%

Bioassay records: PubChem BioAssay, National Center for Advancing Translational Sciences (NCATS)
